{"source": "paper PMC7862700", "about": "“An all-to-all approach to the identification of sequence-specific readers for epigenetic DNA modifications on cytosine”", "assay_in_all_cases": "DAPPL (digital affinity profiling via proximity ligation, sequencing); 10 mM Tris-HCl pH 7.5, 50 mM NaCl, 1 mM DTT, 4% glycerol, room temperature, 30 min; GST-TFs on glutathione beads, 16-mer random dsDNA library, 0.1% formaldehyde crosslink after washing; high values mean tight binding", "key": {"FLI1": {"target": "T1, FLI1 (Homo sapiens, UniProt Q01543 1-452)", "T1 sequence": "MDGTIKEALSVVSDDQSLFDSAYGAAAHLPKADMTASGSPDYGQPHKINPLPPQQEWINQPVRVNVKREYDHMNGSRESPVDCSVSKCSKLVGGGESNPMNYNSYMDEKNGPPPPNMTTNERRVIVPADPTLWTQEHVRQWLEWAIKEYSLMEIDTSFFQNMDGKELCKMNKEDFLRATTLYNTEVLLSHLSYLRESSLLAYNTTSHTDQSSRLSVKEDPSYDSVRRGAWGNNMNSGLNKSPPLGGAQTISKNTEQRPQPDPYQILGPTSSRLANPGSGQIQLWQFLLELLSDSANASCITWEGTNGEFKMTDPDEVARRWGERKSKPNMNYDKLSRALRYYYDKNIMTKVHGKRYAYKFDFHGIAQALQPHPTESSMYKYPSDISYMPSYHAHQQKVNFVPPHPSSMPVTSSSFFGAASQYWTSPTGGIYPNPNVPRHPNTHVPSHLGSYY", "details": "protein: recombinant; tags: N-terminal GST; dsDNA, one strand shown", "how_it_was_run": "(§1)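 Binding signal is defined as a hexamer's read frequency for one factor over its frequency for the tag-only sample. To obtain reads, GST-fused human transcription factors were expressed in yeast, captured on glutathione beads, barcoded with DNA and pooled with that sample. Pools met 200 nmole of a 16-mer random double-stranded DNA library in Tris/NaCl/DTT/glycerol buffer for 30 min at room temperature before washing, 0.1% formaldehyde crosslinking, proximity ligation (BsaI/T4 ligase, 1 h, 37 °C), PCR and Illumina NextSeq500 sequencing.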"}, "ELK1": {"target": "T2, ELK1 (Homo sapiens, UniProt P19419 1-428)", "T2 sequence": "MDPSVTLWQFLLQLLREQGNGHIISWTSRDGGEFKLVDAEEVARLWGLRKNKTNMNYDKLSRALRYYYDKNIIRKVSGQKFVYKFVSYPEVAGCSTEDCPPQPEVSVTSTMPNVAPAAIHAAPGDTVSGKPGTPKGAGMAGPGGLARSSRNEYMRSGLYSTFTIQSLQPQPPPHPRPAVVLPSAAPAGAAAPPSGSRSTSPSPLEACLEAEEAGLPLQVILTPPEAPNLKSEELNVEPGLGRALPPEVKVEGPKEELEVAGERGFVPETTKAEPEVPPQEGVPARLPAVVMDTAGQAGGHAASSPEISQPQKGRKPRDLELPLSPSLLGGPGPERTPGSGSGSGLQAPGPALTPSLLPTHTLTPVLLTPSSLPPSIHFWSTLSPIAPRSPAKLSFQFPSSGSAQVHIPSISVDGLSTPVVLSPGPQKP", "details": "protein: recombinant; tags: N-terminal GST; dsDNA, one strand shown", "how_it_was_run": "as §1"}, "GABPA": {"target": "T3, GABPA (Homo sapiens, UniProt Q06546 1-454)", "T3 sequence": "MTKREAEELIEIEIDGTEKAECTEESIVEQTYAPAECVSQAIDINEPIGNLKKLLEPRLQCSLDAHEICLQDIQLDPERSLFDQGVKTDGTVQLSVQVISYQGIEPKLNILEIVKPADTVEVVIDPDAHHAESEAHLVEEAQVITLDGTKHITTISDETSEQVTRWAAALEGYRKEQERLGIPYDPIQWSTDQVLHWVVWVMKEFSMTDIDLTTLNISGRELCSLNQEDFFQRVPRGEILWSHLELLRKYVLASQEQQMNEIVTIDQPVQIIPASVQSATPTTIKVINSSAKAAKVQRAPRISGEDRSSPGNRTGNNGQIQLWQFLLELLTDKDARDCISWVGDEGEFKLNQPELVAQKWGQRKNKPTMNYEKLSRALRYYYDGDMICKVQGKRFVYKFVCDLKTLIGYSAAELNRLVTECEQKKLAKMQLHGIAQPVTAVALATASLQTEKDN", "details": "protein: recombinant; tags: N-terminal GST; dsDNA, one strand shown", "how_it_was_run": "as §1"}, "ERG": {"target": "T4, ERG (Homo sapiens, UniProt P11308 1-479)", "T4 sequence": "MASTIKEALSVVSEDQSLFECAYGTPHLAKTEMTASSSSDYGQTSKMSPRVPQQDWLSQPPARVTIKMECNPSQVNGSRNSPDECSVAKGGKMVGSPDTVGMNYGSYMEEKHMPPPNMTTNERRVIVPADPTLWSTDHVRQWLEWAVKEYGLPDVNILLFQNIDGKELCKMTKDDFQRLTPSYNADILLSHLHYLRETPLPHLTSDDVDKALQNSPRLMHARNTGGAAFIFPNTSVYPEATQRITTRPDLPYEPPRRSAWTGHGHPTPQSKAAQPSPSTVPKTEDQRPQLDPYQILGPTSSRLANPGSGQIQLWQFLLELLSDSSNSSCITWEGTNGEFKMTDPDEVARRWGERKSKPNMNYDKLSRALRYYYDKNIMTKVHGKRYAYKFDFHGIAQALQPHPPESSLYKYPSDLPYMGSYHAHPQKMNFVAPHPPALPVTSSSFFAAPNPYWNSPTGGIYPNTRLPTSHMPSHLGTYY", "details": "protein: recombinant; tags: N-terminal GST; dsDNA, one strand shown", "how_it_was_run": "as §1"}, "ELF1": {"target": "ELF1 (Homo sapiens, UniProt P32519 1-619)", "sequence (P32519 whole entry)": "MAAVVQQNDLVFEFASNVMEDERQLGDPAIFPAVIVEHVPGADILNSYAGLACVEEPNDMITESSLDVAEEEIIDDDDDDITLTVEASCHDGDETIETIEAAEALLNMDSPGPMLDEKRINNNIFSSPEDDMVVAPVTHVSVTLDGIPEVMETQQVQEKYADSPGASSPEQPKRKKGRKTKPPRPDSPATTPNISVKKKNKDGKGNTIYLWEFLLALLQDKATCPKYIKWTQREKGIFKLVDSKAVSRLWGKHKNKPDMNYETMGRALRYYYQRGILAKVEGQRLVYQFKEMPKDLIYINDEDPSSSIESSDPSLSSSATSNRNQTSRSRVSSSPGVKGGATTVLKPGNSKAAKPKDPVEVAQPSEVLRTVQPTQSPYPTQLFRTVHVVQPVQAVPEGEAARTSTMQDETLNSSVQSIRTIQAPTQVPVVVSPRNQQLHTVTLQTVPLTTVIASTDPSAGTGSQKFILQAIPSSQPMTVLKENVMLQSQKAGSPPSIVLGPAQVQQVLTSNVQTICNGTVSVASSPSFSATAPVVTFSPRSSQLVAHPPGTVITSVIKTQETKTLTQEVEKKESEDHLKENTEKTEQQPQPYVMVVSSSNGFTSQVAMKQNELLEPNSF", "details": "protein: recombinant; tags: N-terminal GST; dsDNA, one strand shown", "how_it_was_run": "as §1"}, "EHF": {"target": "T5, EHF (Homo sapiens, UniProt Q9NZC4 1-300)", "T5 sequence": "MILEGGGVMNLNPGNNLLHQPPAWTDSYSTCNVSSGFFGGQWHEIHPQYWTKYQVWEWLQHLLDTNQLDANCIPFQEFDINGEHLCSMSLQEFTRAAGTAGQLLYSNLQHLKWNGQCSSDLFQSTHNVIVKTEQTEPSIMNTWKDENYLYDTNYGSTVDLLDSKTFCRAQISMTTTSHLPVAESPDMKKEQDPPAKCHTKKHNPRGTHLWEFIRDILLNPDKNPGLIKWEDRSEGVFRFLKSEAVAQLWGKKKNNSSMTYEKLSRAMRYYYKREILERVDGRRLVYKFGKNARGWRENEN", "details": "protein: recombinant; tags: N-terminal GST; dsDNA, one strand shown", "how_it_was_run": "as §1"}, "SPI1": {"target": "SPI1 (Homo sapiens, UniProt P17947 1-270)", "details": "protein: recombinant; tags: N-terminal GST; dsDNA, one strand shown", "how_it_was_run": "as §1"}, "SPIB": {"target": "SPIB (Homo sapiens, UniProt Q01892 1-262)", "sequence (Q01892 whole entry)": "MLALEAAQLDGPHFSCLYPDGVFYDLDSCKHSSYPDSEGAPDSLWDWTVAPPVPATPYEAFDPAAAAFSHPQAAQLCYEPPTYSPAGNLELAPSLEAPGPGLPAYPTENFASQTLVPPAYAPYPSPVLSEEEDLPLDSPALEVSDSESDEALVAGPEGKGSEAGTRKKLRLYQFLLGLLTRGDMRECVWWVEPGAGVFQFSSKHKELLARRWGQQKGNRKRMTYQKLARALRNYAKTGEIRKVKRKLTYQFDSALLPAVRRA", "details": "protein: recombinant; tags: N-terminal GST; dsDNA, one strand shown", "how_it_was_run": "as §1"}, "ELK3": {"target": "T6, ELK3 (Homo sapiens, UniProt P41970 1-407)", "T6 sequence": "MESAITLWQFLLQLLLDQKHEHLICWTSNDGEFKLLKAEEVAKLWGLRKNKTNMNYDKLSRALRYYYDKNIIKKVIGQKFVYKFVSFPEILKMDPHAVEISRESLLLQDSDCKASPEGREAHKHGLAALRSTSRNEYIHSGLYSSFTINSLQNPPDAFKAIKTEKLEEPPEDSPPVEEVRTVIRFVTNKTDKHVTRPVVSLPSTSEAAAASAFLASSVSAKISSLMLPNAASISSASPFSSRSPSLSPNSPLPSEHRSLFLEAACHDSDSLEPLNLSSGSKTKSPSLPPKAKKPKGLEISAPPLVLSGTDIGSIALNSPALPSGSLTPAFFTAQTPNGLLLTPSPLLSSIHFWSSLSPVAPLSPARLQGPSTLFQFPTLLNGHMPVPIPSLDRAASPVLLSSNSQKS", "details": "protein: recombinant; tags: N-terminal GST; dsDNA, one strand shown", "how_it_was_run": "as §1"}, "FEV": {"target": "T7, FEV (Homo sapiens, UniProt Q99581 1-238)", "T7 sequence": "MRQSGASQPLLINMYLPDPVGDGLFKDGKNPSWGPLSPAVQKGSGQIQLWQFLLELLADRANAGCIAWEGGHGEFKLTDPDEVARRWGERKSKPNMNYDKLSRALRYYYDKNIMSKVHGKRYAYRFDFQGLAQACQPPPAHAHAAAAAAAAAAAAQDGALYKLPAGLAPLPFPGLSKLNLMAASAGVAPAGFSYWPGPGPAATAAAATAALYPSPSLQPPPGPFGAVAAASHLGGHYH", "details": "protein: recombinant; tags: N-terminal GST; dsDNA, one strand shown", "how_it_was_run": "as §1"}, "ETV5": {"target": "ETV5 (Homo sapiens, UniProt P41161 1-510)", "sequence (P41161 whole entry)": "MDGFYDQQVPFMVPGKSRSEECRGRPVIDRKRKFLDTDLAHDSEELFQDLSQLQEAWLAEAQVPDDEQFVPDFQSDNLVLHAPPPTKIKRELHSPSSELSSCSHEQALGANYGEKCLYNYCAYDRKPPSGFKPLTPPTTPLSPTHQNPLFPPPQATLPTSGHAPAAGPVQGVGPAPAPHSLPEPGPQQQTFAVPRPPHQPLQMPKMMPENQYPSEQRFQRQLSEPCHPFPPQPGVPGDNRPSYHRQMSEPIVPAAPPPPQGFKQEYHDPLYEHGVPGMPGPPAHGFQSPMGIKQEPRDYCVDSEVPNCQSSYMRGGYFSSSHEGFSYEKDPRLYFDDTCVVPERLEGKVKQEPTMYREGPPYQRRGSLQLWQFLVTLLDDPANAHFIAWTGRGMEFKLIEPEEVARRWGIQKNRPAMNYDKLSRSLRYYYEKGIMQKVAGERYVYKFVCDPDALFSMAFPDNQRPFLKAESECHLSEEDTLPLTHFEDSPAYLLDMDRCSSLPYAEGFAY", "details": "protein: recombinant; tags: N-terminal GST; dsDNA, one strand shown", "how_it_was_run": "as §1"}, "HSF1": {"target": "HSF1 (Homo sapiens, UniProt Q00613 1-529)", "sequence (Q00613 whole entry)": "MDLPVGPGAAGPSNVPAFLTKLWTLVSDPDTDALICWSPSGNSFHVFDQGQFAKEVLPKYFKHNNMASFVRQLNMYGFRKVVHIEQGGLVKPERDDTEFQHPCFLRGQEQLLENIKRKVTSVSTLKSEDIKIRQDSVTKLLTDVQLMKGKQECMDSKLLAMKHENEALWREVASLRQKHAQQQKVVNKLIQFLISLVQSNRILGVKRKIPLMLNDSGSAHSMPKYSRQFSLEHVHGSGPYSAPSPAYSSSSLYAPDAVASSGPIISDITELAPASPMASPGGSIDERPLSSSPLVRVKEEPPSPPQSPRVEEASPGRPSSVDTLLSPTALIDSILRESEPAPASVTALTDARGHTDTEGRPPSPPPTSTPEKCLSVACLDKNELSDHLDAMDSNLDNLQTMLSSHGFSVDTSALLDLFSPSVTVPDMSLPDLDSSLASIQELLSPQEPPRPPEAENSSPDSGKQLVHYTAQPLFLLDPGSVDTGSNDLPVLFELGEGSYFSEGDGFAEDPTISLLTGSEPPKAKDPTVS", "details": "protein: recombinant; tags: N-terminal GST; chain copies: 3; dsDNA, one strand shown", "how_it_was_run": "as §1"}, "SPIC": {"target": "T8, SPIC (Homo sapiens, UniProt Q8N5J4 1-248)", "T8 sequence": "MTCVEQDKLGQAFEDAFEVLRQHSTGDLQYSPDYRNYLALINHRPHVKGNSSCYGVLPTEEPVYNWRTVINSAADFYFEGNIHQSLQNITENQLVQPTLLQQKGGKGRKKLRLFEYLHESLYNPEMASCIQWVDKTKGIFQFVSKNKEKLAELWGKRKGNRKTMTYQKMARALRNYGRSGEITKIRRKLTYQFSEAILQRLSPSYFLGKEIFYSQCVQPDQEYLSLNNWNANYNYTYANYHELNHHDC", "details": "protein: recombinant; tags: N-terminal GST; dsDNA, one strand shown", "how_it_was_run": "as §1"}, "ELF4": {"target": "ELF4 (Homo sapiens, UniProt Q99607 1-663)", "sequence (Q99607 whole entry)": "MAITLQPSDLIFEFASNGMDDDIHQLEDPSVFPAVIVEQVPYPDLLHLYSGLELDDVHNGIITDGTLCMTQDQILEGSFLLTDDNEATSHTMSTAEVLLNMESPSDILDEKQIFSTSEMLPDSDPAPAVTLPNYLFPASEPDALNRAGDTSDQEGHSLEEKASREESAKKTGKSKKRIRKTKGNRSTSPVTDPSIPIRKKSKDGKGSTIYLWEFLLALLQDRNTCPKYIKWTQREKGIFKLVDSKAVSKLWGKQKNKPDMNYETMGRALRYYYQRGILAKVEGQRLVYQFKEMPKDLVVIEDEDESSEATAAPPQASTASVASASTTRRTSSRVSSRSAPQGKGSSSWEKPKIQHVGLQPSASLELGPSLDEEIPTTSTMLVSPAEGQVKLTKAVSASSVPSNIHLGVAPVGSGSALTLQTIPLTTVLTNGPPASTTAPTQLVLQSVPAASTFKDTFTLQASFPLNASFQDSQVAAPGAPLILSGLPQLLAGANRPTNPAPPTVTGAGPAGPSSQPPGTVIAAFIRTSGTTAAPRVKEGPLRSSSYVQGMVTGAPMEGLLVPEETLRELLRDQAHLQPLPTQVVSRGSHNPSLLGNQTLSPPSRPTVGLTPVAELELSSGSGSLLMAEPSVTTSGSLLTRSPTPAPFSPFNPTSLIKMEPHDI", "details": "protein: recombinant; tags: N-terminal GST; dsDNA, one strand shown", "how_it_was_run": "as §1"}, "ELK4": {"target": "T9, ELK4 (Homo sapiens, UniProt P28324-2 1-405)", "T9 sequence": "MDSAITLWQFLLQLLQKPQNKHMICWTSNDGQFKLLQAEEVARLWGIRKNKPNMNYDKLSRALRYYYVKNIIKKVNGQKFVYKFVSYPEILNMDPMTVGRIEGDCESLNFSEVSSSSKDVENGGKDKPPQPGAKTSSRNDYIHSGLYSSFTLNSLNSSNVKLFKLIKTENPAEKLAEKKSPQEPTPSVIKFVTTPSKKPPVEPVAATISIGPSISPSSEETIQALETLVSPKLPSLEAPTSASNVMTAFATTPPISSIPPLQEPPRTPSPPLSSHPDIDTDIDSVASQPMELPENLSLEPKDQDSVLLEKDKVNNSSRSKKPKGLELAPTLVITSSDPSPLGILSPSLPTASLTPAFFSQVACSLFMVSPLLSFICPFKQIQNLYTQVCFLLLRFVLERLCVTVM", "details": "protein: recombinant; tags: N-terminal GST; dsDNA, one strand shown", "how_it_was_run": "as §1"}, "CRX": {"target": "CRX (Homo sapiens, UniProt O43186 1-299)", "sequence (O43186 whole entry)": "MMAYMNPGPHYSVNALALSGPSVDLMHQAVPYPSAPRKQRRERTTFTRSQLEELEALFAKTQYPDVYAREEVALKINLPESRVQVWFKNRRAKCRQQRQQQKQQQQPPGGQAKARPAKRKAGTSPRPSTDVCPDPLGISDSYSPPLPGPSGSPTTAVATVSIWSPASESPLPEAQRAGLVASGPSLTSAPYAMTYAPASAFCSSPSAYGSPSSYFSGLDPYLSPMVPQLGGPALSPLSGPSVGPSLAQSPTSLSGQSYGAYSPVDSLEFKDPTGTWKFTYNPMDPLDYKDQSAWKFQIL", "details": "protein: recombinant; tags: N-terminal GST; dsDNA, one strand shown", "how_it_was_run": "as §1"}, "ETV1": {"target": "ETV1 (Homo sapiens, UniProt P50549 1-477)", "sequence (P50549 whole entry)": "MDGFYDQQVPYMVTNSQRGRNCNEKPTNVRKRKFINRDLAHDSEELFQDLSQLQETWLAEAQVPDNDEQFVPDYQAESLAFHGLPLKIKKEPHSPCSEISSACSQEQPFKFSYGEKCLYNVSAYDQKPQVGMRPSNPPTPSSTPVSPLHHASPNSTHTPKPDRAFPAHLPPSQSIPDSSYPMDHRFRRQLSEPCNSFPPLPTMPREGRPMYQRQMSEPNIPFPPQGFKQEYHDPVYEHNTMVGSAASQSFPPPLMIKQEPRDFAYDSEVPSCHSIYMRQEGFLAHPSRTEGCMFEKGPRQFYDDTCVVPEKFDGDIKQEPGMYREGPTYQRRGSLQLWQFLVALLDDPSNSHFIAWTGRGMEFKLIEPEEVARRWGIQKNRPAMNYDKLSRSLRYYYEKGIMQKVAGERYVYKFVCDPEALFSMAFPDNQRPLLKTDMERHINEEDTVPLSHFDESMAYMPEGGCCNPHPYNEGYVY", "details": "protein: recombinant; tags: N-terminal GST; dsDNA, one strand shown", "how_it_was_run": "as §1"}}, "data": [{"sequence": "TAACTC", "values": [{"measurement": "binding signal", "setting": "FLI1", "value": "1.3 fold enrichment (6-mer frequency, TF over GST control)"}, {"measurement": "binding signal", "setting": "ELK1", "value": "1.22 fold enrichment (6-mer frequency, TF over GST control)"}, {"measurement": "binding signal", "setting": "GABPA", "value": "1.23 fold enrichment (6-mer frequency, TF over GST control)"}, {"measurement": "binding signal", "setting": "ERG", "value": "1.11 fold enrichment (6-mer frequency, TF over GST control)"}, {"measurement": "binding signal", "setting": "ELF1", "value": "1.29 fold enrichment (6-mer frequency, TF over GST control)"}, {"measurement": "binding signal", "setting": "EHF", "value": "1.16 fold enrichment (6-mer frequency, TF over GST control)"}, {"measurement": "binding signal", "setting": "SPI1", "value": "1.18 fold enrichment (6-mer frequency, TF over GST control)"}, {"measurement": "binding signal", "setting": "SPIB", "value": "1.21 fold enrichment (6-mer frequency, TF over GST control)"}, {"measurement": "binding signal", "setting": "ELK3", "value": "1.18 fold enrichment (6-mer frequency, TF over GST control)"}, {"measurement": "binding signal", "setting": "FEV", "value": "1.1 fold enrichment (6-mer frequency, TF over GST control)"}, {"measurement": "binding signal", "setting": "ETV5", "value": "1.21 fold enrichment (6-mer frequency, TF over GST control)"}, {"measurement": "binding signal", "setting": "HSF1", "value": "1.34 fold enrichment (6-mer frequency, TF over GST control)"}, {"measurement": "binding signal", "setting": "SPIC", "value": "1.25 fold enrichment (6-mer frequency, TF over GST control)"}, {"measurement": "binding signal", "setting": "ELF4", "value": "1.29 fold enrichment (6-mer frequency, TF over GST control)"}, {"measurement": "binding signal", "setting": "ELK4", "value": "1.34 fold enrichment (6-mer frequency, TF over GST control)"}, {"measurement": "binding signal", "setting": "CRX", "value": "1.58 fold enrichment (6-mer frequency, TF over GST control)"}, {"measurement": "binding signal", "setting": "ETV1", "value": "1.23 fold enrichment (6-mer frequency, TF over GST control)"}]}]}
